tim23-1 inh – growth inhibitors of tim23-1 mutant yeast, primary screen, luminescence, uHTS; S. cerevisiae tim23-1 growth, BacTiter-Glo luminescence, 24 h; AID 463212, 2010; inhibition, % at 20 µM; 330,000 tested, 1.3% active;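 active = growth inhibition of the mutant yeast at or above 50%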;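 also: temperature-sensitive mutant grown at 25 °C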
tim10-1 inh – growth inhibitors of tim10-1 mutant yeast, primary screen, luminescence, uHTS. S. cerevisiae tim10-1 ts strain growth, BacTiter-Glo, 24 h. 330,000 tested, 2.2% active. inhibition, % at 20 µM;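 active = inhibition of at least 40%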;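 also: mutant grown at 25 °C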
TIM10 inh – growth inhibitors of isogenic TIM10 control yeast, primary screen, counter-screen for tim10-1 yeast inhibitor project, luminescence, uHTS | inhibition, % at 10 µM | 330,000 tested, 1.4% active | S. cerevisiae TIM10 strain growth, BacTiter-Glo luminescence, 24 h;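 active = inhibition of 40% or more at the single tested concentration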;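 also: wild-type TIM10 isogenic control strain grown at permissive 25 °C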
NALP1 inh – NALP1 inflammasome inhibitors in reconstituted yeast, colorimetric, S. cerevisiae, triplicate retest | S. cerevisiae NALP1/ASC/caspase-1 growth, X-gal OD620, 72 h | 280,000 tested, 0.61% active | inhibition, % at 10 µM; in the data active = inhibition mostly above about 24%, no sharp cut-off; inactive = mostly below about 32%
NALP3 yeast inh – NALP3 inflammasome inhibitors in reconstituted yeast, primary screen, luminescence, uHTS; Yeast reconstituted NLRP3/ASC/caspase-1, beta-gal luminescence, 24 h; inhibition, % at 10 µM; 330,000 tested, 0.39% active;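 active = inhibition of 50% or more; inactive = inhibition below 50%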
tim10-1 confirm – growth inhibitors of tim10-1 mutant yeast, confirmation, single concentration, luminescence, S. cerevisiae | AID 463213, 2010 | shares compounds with tim10-1 inh | S. cerevisiae tim10-1 ts strain growth, BacTiter-Glo, 24 h | 7,400 tested, 56% active | inhibition, % at 20 µM;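 active = inhibition of yeast growth at or above a set limit in either of two repeat tests at 20 µM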;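 also: tim10-1 mutant grown at permissive 25 °C to find synthetic lethal compounds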
tim10 confirm – growth inhibitors of wild-type TIM10 yeast, confirmation, counter-screen for tim10-1 synthetic lethality project, single concentration, luminescence, S. cerevisiae; shares compounds with TIM10 inh; S. cerevisiae tim10 strain growth, BacTiter-Glo luminescence, 24 h; inhibition, % at 10 µM; 4,600 tested, 63% active; AID 463215, 2010;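 active = inhibition of yeast growth at or above a set limit in either of two replicates at 10 µM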; also: this counterscreen used the strain with wild-type TIM10
tim23-1 confirm – tim23-1 mutant yeast growth inhibitors, confirmation, luminescence, single concentration; shares compounds with tim23-1 inh; S. cerevisiae tim23-1 growth, BacTiter-Glo luminescence, 24 h; inhibition, % at 20 µM; 4,400 tested, 83% active; AID 463218, 2010;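 active = inhibition above about 39% in either of two replicate wells at 20 µM, limit read from the data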;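 also: temperature-sensitive tim23-1 mutant grown at 25 °C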
A number is an active result; - = inactive; . = not tested or not shown. Rows were chosen to be rich in hits. Some 4% of all compounds tested hit in one or more screens of this group.

SMILES	tim23-1 inh	tim10-1 inh	TIM10 inh	NALP1 inh	NALP3 yeast inh	tim10-1 confirm	tim10 confirm	tim23-1 confirm
CCOC(=O)C1(CCc2ccccc2)CCN(C(=O)C2CCOCC2)CC1	-	-	-	-	-	.	.	.
COCCNS(=O)(=O)c1ccc(C)c(C)c1C	-	-	-	-	-	.	.	.
CC(C)C[C@H](NC(=O)c1nc[nH]c1C(=O)N1CCN(C(=O)OC(C)(C)C)CC1)C(=O)OC(C)(C)C	-	-	-	-	-	.	.	.
CCCCNS(=O)(=O)c1ccc2nc(-c3cccnc3)cc(C(=O)NCCCOCC)c2c1	-	-	-	-	-	.	.	.
O=C(c1ccc(Cl)cc1)C1CCN(Cc2ccccc2)CC1	-	-	-	-	-	.	.	.
C/C(=N\NC(=S)Nc1cc(S(=O)(=O)N2CCOCC2)ccc1Cl)c1ccccc1F	61	41	44	-	-	37	-	42
COc1ccc(S(=O)(=O)NN(C)C(=O)c2nn(-c3ccccc3)ccc2=O)cc1	-	-	-	-	-	.	.	.
O=C(CSc1ccc(Cl)cc1)NC1=NN(c2ccccc2)C(=O)C1	63	48	-	-	-	-	.	-
Cc1ccc(-n2c(SCC(N)=O)nc3c(c2=O)C2(CCCC2)Cc2ccccc2-3)cc1	52	49	-	.	-	36	.	44
FC(F)(F)c1cccc(NC(=S)Nc2ccc(Cl)c(Cl)c2)c1	86	73	76	-	-	82	73	90
CCc1nn(CCCC(=O)NCc2ccccc2Br)c(=O)c2cc3occc3n12	50	43	-	-	-	-	.	54
CCNC(=S)NN=C1CCC(C(C)(C)C)CC1 (stereo not given)	-	-	-	-	-	.	.	.
O=c1c2ccccc2c(-c2cccc(C(F)(F)F)c2)nn1-c1ccccc1	-	-	-	-	-	.	.	.
CSc1n[nH]c2nc3c(c(=O)n12)C1(CCCC1)Cc1ccccc1-3	53	48	-	-	-	51	.	55
CC(C)Cc1ccc(/C=C/C(=O)NC2CC2)cc1	-	-	-	-	-	.	.	.
Cc1sc(NC(=O)C2CSC3(C)CCC(=O)N23)nc1-c1ccccc1 (stereo not given)	-	-	-	.	-	.	.	.
Cc1cccc(C(=O)N/N=C/c2coc3ccccc3c2=O)c1	-	-	-	-	-	.	.	.
O=c1oc(-c2ccco2)nc2sc3c(c12)CCCC3	54	46	47	-	-	31	43	42
O=C(Cc1ccccc1Cl)Nc1cccc(S(=O)(=O)N2CCCCCC2)c1	-	-	-	.	-	.	.	.
CCc1ccc(C(=O)OCC(=O)N(CCOC)c2c(N)n(Cc3ccccc3)c(=O)[nH]c2=O)cc1	-	-	-	.	-	.	.	.
CN1CCN(C(c2ccc(Cl)cc2)c2cc(Cl)c3cccnc3c2O)CC1 (stereo not given)	59	40	-	-	-	-	.	71
N/C(=N\OC(=O)c1ccccc1[N+](=O)[O-])c1cccnc1	-	-	-	.	-	.	.	.
CC[C@@H]1CC=C[C@H]2[C@H]1C(=O)N(Cc1ccccc1)[C@H]2c1cc(C)ccc1F	51	55	50	-	-	35	38	54
c1ccc(Nc2ccccc2Nc2ccccn2)nc1	-	-	-	-	-	.	.	.
Cc1cccc2c1nc(-c1ccccc1)n1nnnc21	-	-	-	-	-	.	.	.
SMILES	tim23-1 inh	tim10-1 inh	TIM10 inh	NALP1 inh	NALP3 yeast inh	tim10-1 confirm	tim10 confirm	tim23-1 confirm
O=c1oc(/C=C/c2ccc([N+](=O)[O-])s2)nc2ccccc12	54.0	60.1	-	.	-	46.3	.	44.7
CCOC(=O)C(=Cc1ccc(F)cc1)C(=O)OCC	55	53	43	-	-	46	48	60
COC(=O)n1c(=O)oc2ccc(S(=O)(=O)N3CCCCC3)cc21	-	-	-	-	-	.	.	.
Cc1cc(OCC(=O)NCC(c2ccc(F)cc2)N2CCOCC2)ccc1Cl (stereo not given)	-	-	-	.	-	.	.	.
CCOC(=O)C1=C(CSc2nc(CC)c(C)cc2C#N)OC(N)=C(C#N)C1c1ccc(OC)cc1 (stereo not given)	54	41	-	-	-	-	.	61
Fc1ccc(CNC(=S)Nc2cccc(Cl)c2)cc1	50.1	47.6	-	-	-	40.8	.	51.8
CN(C(=O)CSc1nc2ccccc2s1)c1c(N)n(Cc2ccccc2)c(=O)[nH]c1=O	-	-	-	-	-	.	.	.
Nc1ncnc2c1ncn2[C@@H]1O[C@H](COP(=O)(O)O)[C@@H](O)[C@H]1O	84	87	76	-	-	85	66	90
CCN(CC)Cc1nc2c(c(=O)[nH]1)C1(CCCCC1)Cc1ccccc1-2	50	41	50	-	-	41	47	40
CCOc1ccccc1NC(=O)c1nc(S(=O)(=O)Cc2ccccc2)ncc1Cl	78	59	-	-	-	41	.	74
COc1ccc(-c2cc(-c3c(O)c(OC)c4occc4c3OC)[nH]n2)cc1OC	53	50	-	-	-	31	.	45
Nc1ccc2c(c1)C(=O)C(=O)c1ccccc1-2	73	92	94	-	-	92	99	69
COc1cccc(C=O)c1OCCCOc1cccc2cccnc12	65	45	41	29	-	33	34	55
Cc1ccc(-c2cc(-c3ccccc3[N+](=O)[O-])[nH]n2)c(O)c1	60	52	44	-	-	42	31	66
COc1ccccc1C(=O)NC(CCSC)C(=O)NCC(c1cccs1)N1CCOCC1 (stereo not given)	-	-	-	.	-	.	.	.
C=CCOc1ccc(C(=O)/C=C2/C(=O)Nc3ccccc32)cc1	88	84	77	-	-	86	90	77
Cc1ccc(-c2cc(-c3ccc(F)cc3)n[nH]2)c(O)c1	61	41	-	-	-	46	.	51
C/C(=N\NC(=O)c1ccccc1)C1C2C=CC(C2)C1(C)C (stereo not given)	-	-	-	-	-	.	.	.
CC(C)(C)OC(=O)N/N=C\c1ccc([N+](=O)[O-])s1	78.0	75.5	58.1	-	-	49.5	70.7	63.9
Cc1ccc2c(c1)C(c1ccc(F)cc1)N(C(=O)c1ccccc1Br)CC(=O)N2 (stereo not given)	-	-	-	-	-	.	.	.

Compound activity: PubChem BioAssay, Sanford-Burnham Center for Chemical Genomics
